VACV Venus inh: inhibitors of vaccinia virus (Venus reporter); Vaccinia virus Venus reporter expression, fluorescence; Potency, µM (series often up to 36.5 µM), usual class: inhibitors; 330,000 compounds, 0.46% hits; calls by dose curve; tested in A549 cells; also: nearly all actives have a fitted effect of over 30% in size
Sm TGR inh: inhibitors of Schistosoma mansoni thioredoxin glutathione reductase. Q962Y6. purified TGR, DTNB reduction, TNB absorbance 405 nm. Potency, µM (top dose mostly 114 µM), usual class: inhibitors. 360,000 compounds, 3% hits. AID 485364; also: nearly all actives have a fitted effect of over 60% in size
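TGR 20 nM + NADPH 100 uM (dispensed conc.), cpd preinc 15 min RT; start with NADPH (500 uM addition) then DTNB (15 mM addition). Kinetic TNB absorbance, 405 nm filter. Four-parameter Hill fit across titration.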
Vaccinia mCherry: vaccinia inhibition (mCherry reporter); Vaccinia virus mCherry reporter infection, fluorescence; Potency, µM (doses to about 36.5 µM), actives largely listed as inhibitors; 310,000 compounds, 0.63% hits; calls by dose curve; tested in A549 cells; also: nearly all actives have a fitted effect of over 35% in size
HCMV antiviral: blocks human cytomegalovirus replication | HFF cells, HCMV-luciferase reporter, 72 h; hits give low values | activity change, negative = inhibition, % at 57.5 µM | 410,000 compounds, 4.5% hits; in the data active = activity change below about -60%; inconclusive = no clear call, values can overlap the other calls; inactive = above about -39%
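Screen run at 2 compound doses on HFFs infected with reporter HCMV, MOI 1 PFU/cell. Luciferase activity from cell lysates at 72 h post infection gave inhibition relative to buffer-only and Salinomycin wells.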
FMDV antiviral: blocks foot and mouth disease virus | FMDV antiviral cell-based qHTS | Potency, µM (highest dose often 57.9 µM), actives largely listed as inhibitors | 410,000 compounds, 1.2% hits | AID 1159524; calls by dose curve; tested in HEK293T cells; also: read-out not given here; nearly all actives have a fitted effect of over 45% in size
HCV inhibitor: HCV inhibition. Huh7.5.1 HCVcc-Cre infection, luciferase reporter, 44 h. Potency, µM (top dose mostly 41.8 µM), actives largely listed as inhibitors. 340,000 compounds, 3.4% hits. AID 651820
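Infectious HCV cell culture screen: compound-treated cells (1,000/well, pre-plated 4 h) are infected with HCVcc-Cre at roughly 0.5 moi and grown 44 h. Infection is quantified by luciferase signal after 15 min substrate incubation at room temperature.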
Numbers stand for hits; – = inactive; ? = inconclusive; · = no result shown. The list is not random: actives were taken first. Their share in the collection is about 9.3%. Unless noted, calls follow the shape of the dose curve; as a rule, active = well fitted curve in the direction sought with a large enough effect; inconclusive = small, poorly fitted or top-dose-only effect, or another doubt; inactive = no such curve, though single readings can be large; an effect the other way counts as inactive or inconclusive.

SMILES | VACV Venus inh | Sm TGR inh | Vaccinia mCherry | HCMV antiviral | FMDV antiviral | HCV inhibitor
CN(c1ccccc1)S(=O)(=O)c1cccc(C(=O)NCCc2c[nH]c3ccccc23)c1 | · | · | · | – | ? | 10µM
CCn1cc(C(=O)NCCc2ccc(OC)c(OC)c2)c(=O)c2cc(S(=O)(=O)N3CCCCCC3)ccc21 | – | – | – | – | – | ·
CCc1ccc(CCC(=O)Nc2nnc(C)s2)o1 | – | ? | – | – | – | –
COc1ccc(CNC(=O)C2CCN(S(=O)(=O)Cc3ccccc3)CC2)cc1 | – | – | – | – | – | ·
Cc1ccccc1NC(=O)NC(C)(C)CC(C)(C)C | · | – | · | – | – | –
COc1ccccc1-c1ccc(SCc2ccccc2F)nn1 | – | – | – | – | – | –
COc1ccc(C(=O)N/N=C/c2ccc(OC)c(COc3c(F)c(F)cc(F)c3F)c2)cc1 | – | – | ? | – | ? | 2.24µM
Clc1ccc(CSc2nnc(CN3CCOCC3)n2-c2ccccc2)cc1Cl | ? | – | ? | – | ? | –
Nc1ccc(CC(N)c2csc(Nc3ncccn3)n2)cc1 (stereo not drawn) | ? | · | ? | – | – | ·
COc1ccc(-n2nc3c(N4CCC(C(=O)NCCc5ccccc5)CC4)nnc(C)c3c2C)cc1 | ? | – | ? | – | – | ·
Cc1nc(NS(=O)(=O)c2ccccc2)sc1NC(=O)Nc1ccc(Cl)cc1 | · | 5.6µM | · | – | – | –
NC(N)=Nc1nc2cc([N+](=O)[O-])ccc2o1 | · | – | · | -70.8 | – | –
CCOC(=O)c1cnc2ccc(Br)cc2c1NCC(C)O (stereo not drawn) | – | – | · | – | – | –
COc1ccc(OC)c(/C=C/c2ccc3cccc(O)c3n2)c1 | · | – | · | -65 | · | ·
CCCCn1c(NCc2cc(C)ccc2O)nc2ccccc21 | ? | · | – | – | – | ·
O=C(CSc1nc(=O)n(Cc2ccco2)c2c1CCC2)NCc1ccc(F)cc1 | – | – | – | – | – | ·
O=C(Nc1cccc(-c2cn3ccsc3n2)c1)c1ccccc1 | – | – | · | – | – | 25µM
COc1ccc(CNC(=O)Cn2c(SCC(=O)Nc3ccc(C)c(C)c3)nc3ccccc32)cc1 | ? | – | ? | -66.9 | – | ·
COc1ccc(-c2cc(C(=O)OCC(=O)c3ccc(C)c([N+](=O)[O-])c3)c3ccccc3n2)cc1 | – | – | – | – | – | ?
N#Cc1csc(CCNC(=O)c2ccccc2)n1 | – | · | – | ? | – | ·
COc1ccc(OC)c(/C=C/c2ccc3ccccc3n2)c1 | – | · | – | · | · | ·
CC1CN(C2=CC(=O)CCC2)CC(C)O1 (stereo not drawn) | · | – | · | – | – | –
Cc1ccc(C(=O)N2CCN(c3ccccc3)CC2)cc1NC(=O)c1ccco1 | – | – | – | · | – | –
CC1CCCN(C(=O)COC(=O)c2cc([N+](=O)[O-])ccc2N2CCOCC2)C1 (stereo not drawn) | – | – | – | – | – | 32µM
Cc1nnnn1/C(=C\c1ccccc1)C(=O)OCC(=O)Nc1ccc(Cl)cc1F | ? | – | – | -95 | 28µM | ?
SMILES | VACV Venus inh | Sm TGR inh | Vaccinia mCherry | HCMV antiviral | FMDV antiviral | HCV inhibitor
O=C(c1ccccc1)N1CCCOC1c1ccccc1 (stereo not drawn) | – | – | – | – | – | –
CC(c1ccccc1)C1CC(=O)N(Cc2ccco2)C1=O (stereo not drawn) | · | 7.08µM | · | – | – | –
O=C(O)C1=C[C@H](c2ccc(C(F)(F)F)cc2)C[C@H](OCc2ccc(CO)cc2)O1 | – | 50.1µM | – | – | – | –
OCCC1CN(Cc2cccc(-c3ccco3)c2)CCN1Cc1ccsc1 (stereo not drawn) | · | – | · | – | – | –
Cc1ccc2nc(SCC(=O)NC3CCCc4ccccc43)[nH]c2c1 (stereo not drawn) | ? | – | ? | ? | – | 11µM
O=C1CCC(C(=O)N2CCCCO2)CN1CCc1ccc(Cl)cc1 (stereo not drawn) | – | – | – | – | – | –
O=c1[nH]c(=S)[nH]cc1Oc1ccc(Cl)cc1Cl | – | – | – | -96.9 | – | –
Nc1ccc(N2CCOCC2)c(S(=O)(=O)Nc2ccccc2Cl)c1 | · | · | · | – | – | –
